BRCA1 expr act: qHTS Assay to Identify Small Molecule Activators of BRCA1 Expression; MCF7-BRCA1-FFLuc reporter, luminescence, 48 h; response scale: scaled: vehicle 0%, 10 µM genistein 100%; Potency, µM (titrated, usually from 46.1 µM), for the others: at the top dose activation, most hits filed as activators; 380,000 tested, 1.1% active; further: potency means the concentration at half of the fitted maximal effect; nearly all actives have a fitted effect of over 80% in size
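First, MCF7-BRCA1-FFLuc cells (2000/well) attach for 2 h; next, compounds are pin-added and incubated 48 h at 37 °C; finally, luciferase reagent is added and luminescence read after 15 min.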
IDH1 R132H inh: qHTS for Inhibitors of mutant isocitrate dehydrogenase 1 (IDH1): qHTS; Potency, µM (top dose mostly 76.6 µM), inactives show at the top dose activity change, negative = inhibition, usual class: inhibitors; 390,000 tested, 0.093% active; AID 602179, 2012; Isocitrate dehydrogenase [NADP] cytoplasmic (Homo sapiens), O75874; IDH1-R132H enzyme, NADPH consumption, diaphorase/resazurin fluorescence; further: potency means the concentration at half of the fitted maximal effect; on the % scale 0 is the no-effect control and ±100 the full control effect; nearly all actives have a fitted effect of over 65% in size
Target sequence (O75874 whole entry R132H, stated change not applied): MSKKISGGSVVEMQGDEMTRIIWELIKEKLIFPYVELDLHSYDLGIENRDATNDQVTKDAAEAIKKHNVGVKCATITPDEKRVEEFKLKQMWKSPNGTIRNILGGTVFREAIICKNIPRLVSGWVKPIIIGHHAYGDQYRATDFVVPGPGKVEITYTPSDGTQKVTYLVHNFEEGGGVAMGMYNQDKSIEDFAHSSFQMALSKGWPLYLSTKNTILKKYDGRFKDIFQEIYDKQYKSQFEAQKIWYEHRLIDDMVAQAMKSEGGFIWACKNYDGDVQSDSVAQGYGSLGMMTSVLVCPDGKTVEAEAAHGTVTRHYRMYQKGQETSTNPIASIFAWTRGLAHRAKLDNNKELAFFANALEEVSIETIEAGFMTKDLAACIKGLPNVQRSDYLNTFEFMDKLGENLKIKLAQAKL
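IDH1-R132H (0.5 ug/mL) preincubated 30 min with compound, then NADPH (0.016 mM) and alpha-KG (2 mM) added; 80 min at RT, pH 7.5. Remaining NADPH coupled via diaphorase/resazurin to fluorescence (540/590 nm); concentration-response curves normalized to no-enzyme control.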
rTrxR1 inhibitor: qHTS Assay for Inhibitors of Mammalian Selenoprotein Thioredoxin Reductase 1 (TrxR1): qHTS | recombinant rTrxR1, NADPH fluorescence consumption, selenite substrate | Thioredoxin reductase 1, cytoplasmic (Rattus norvegicus), O89049 | 390,000 tested, 1% active | Potency, µM (titrated, usually from 114 µM), without a hit: at the top dose activity change, negative = inhibition, actives largely listed as inhibitors | AID 588453, 2011; further: potency means the concentration at half of the fitted maximal effect; on the % scale 0 is the no-effect control and ±100 the full control effect; nearly all actives have a fitted effect of over 65% in size
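Rat TrxR1 (90 nM in the dispensed reagent) was pre-reduced with 400 uM NADPH for 5 min at room temperature, then incubated with compound for 15 min. After 400 uM selenite was added, NADPH fluorescence (Ex 340/Em 450 nm) was followed for 8 min.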
IL2 activator: qHTS of IL-2 Activators | IL-2 activation reporter assay, cell-based qHTS; stimulated with anti-CD3/CD4/CD28 beads; in transgenic mouse T cells | activation, % (series mostly up to about 46 µM) | 360,000 tested, 0.065% active | AID 652025, 2013; in the data active means activation above about 50%; inconclusive means mostly about 30% to 49%; further: 0% is about no effect
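Unstimulated transgenic mouse T cells preincubated 60 min with compound, then stimulated with anti-CD3/anti-CD4-coated beads plus anti-CD28 for 18 h at 37 degrees C. IL-2 response read as EGFP and DsRed fluorescence by plate cytometry.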
Giardia kill: Small Molecules that selectively kill Giardia lamblia: qHTS. 340,000 tested, 0.15% active. Giardia lamblia trophozoite viability. activity change, % at 7.66 µM, hits read low; in the data active means activity change below about -80%; inconclusive means between about -30% and that limit;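 further: parasites exposed to compound for two days anaerobically before the ATP read; on the % scale 0 is the no-effect control and ±100 the full control effect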
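Trophozoites 100 cells/well + cpd; 48 hrs, 37 deg C, anaerobic. ATPLite 1-Step added, 15-30 min RT, luminescence read (ATP-based viability).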
TrxR1 substrate: qHTS Assay for Substrates of Mammalian Selenoprotein Thioredoxin Reductase 1 (TrxR1): qHTS | Thioredoxin reductase 1, cytoplasmic (Rattus norvegicus), O89049 | purified TrxR1 substrate turnover, NADPH consumption readout | Potency, µM (doses to about 114 µM), without a hit: at the top dose activity change, negative = substrate turnover | 390,000 tested, 0.01% active | AID 588456, 2011; further: potency means the concentration at half of the fitted maximal effect; on the % scale 0 is the no-effect control and ±100 the full control effect; nearly all actives have a fitted effect of over 50% in size
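Rat TrxR1, dispensed at 90 nM, was prereduced with 400 uM NADPH (final) for 5 min at ~22 deg C, then incubated with compound 15 min before 400 uM selenite. A first-read NADPH fluorescence drop versus no-compound background flagged substrates.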
The depositor's hits bear a star; u = inconclusive; x = not tested or not shown; [ ] = remark or other dose. Sampled rows, rich in hits. Any-hit rate of the full collection: about 2.2%. Unless noted, the call rests on the fitted dose curve; in most records, active means well fitted curve in the direction sought with a large enough effect; inconclusive means small, poorly fitted or top-dose-only effect, or another doubt; inactive means no such curve, though single readings can be large; an effect the other way counts as inactive or inconclusive.

SMILES	BRCA1 expr act	IDH1 R132H inh	rTrxR1 inhibitor	IL2 activator	Giardia kill	TrxR1 substrate
CCN(CC)c1ccc(N=Cc2ccc([N+](=O)[O-])o2)cc1	-88.0%	13.8%	3.16µM*	-0.4	-9.5	6.1%
CC(C)n1cc(/C=C/c2cc[n+](C)cc2)c2ccccc21	-41.0%	3.5%	-9.0%	294.7*	3.0	-7.7%
Cc1ccc(OCC(=O)Nc2nnc(SCc3cc(=O)n4cccc(C)c4n3)s2)cc1	19.3%	-8.2%	6.3%	x	-1.8	4.2%
COc1ccc(OC)c(S(=O)(=O)NCCc2csc3nc(-c4ccccc4)nn23)c1	x	-12.3%	-15.3%[57.1 µM]	x	x	-8.1%[57.1 µM]
CCn1c(/C=C/c2c(C)n(CC)c3ccccc23)nc2ccccc2c1=O	-11.7%	5.5%	0.2%	26.3	14.4	-0.1%
c1ccc(CSCc2cn3ccsc3n2)cc1	8.91µM*	-2.2%	-1.4%	0.7	1.6	-10.0%
O=C(CCNc1cc(Cl)cc(Cl)c1)c1ccco1	-31.0%	6.8%	8.91µM*	3.2	-7.0	2.2%
CC(=O)c1cccc(NC(=O)CC(c2ccc(C)cc2)N2Cc3ccccc3C2=O)c1 (stereo not given)	-23.7%	-3.7%	11.6%	x	x	-5.7%
O=S(=O)(c1ccc2nc(-c3ccco3)c(-c3ccco3)nc2c1)N1CCOCC1	-4.4%	-1.9%	3.98µM*	-0.2	-7.1	4.5%
O=C(Nc1ccc2c(c1)OCO2)c1cnc2n(c1=O)CCS2	2.51µM*	7.2%	12.8%	-0.2	-9.2	3.7%
CN(C)c1ccc(N=Cc2nc(-c3ccccc3)oc2OC(=O)c2cccc(Br)c2)cc1	3.16µM*	-1.1%	-28.2%	1.4	-19.4	-3.0%
O=c1c([N+](=O)[O-])cccn1Cc1cccc(Br)c1	-2.6%	2.0%	7.4%	0.7	-85.0*	-0.8%
N#C/C(=N\Nc1ccccc1)C(=N)N1CCCCCC1	2.51µM*	-3.7%	-7.6%	0.1	12.4	-6.8%
Cc1cc(C)cc(-n2ccnc2SCC(=O)Nc2ccc3c(c2)OCO3)c1	10.9%	10.2%	16.0%[57.1 µM]	x	x	1.4%[57.1 µM]
CC(C)NS(=O)(=O)c1ccc2[nH]c3nc(SCC(=O)Nc4ccc(F)c(F)c4)nnc3c2c1	0.0%	x	10.8%	x	-17.9	4.5%
O=C(/C=C/c1ccc(Br)o1)Nc1nccs1	30.3%	8.7%	28.2µM*	0.1	-23.9	1.0%
CN(C(=O)c1ccc2c(c1)N(Cc1ccccc1F)C(=O)c1ccccc1S2(=O)=O)C1CCCCC1	-30.9%	13.5%	37.5%	x	x	2.0%
Cc1ccc(C(=O)C(OC(=O)CNC(=O)COc2ccccc2C)c2ccccc2)cc1 (stereo not given)	14.1%	x	19.7%	x	-25.1	0.7%[0.0914 µM]
CC1CCC/C(=C\Nc2ccc(O)cc2)C1=O (stereo not given)	u	7.6%	20µM*	0.1	20.6	-14.2%
CCc1nnc(SCc2cc(C)ccc2C)c2cc3sc(C)cc3n12	x	-11.1%	-32.3%	x	x	-3.8%
N#Cc1ccc(-c2ccc(C3Nc4ccccc4C(=O)N3O)o2)cc1 (stereo not given)	6.8%	x	7.08µM*	0.0	-10.1	5.1%
CCC(=O)Nc1ccc2nc(C3CC3)n(Cc3ccccc3)c(=O)c2c1	3.98µM*	2.9%	-0.6%	0.6	16.0	8.6%
Fc1ccc(N/N=C/c2cccnc2)c(F)c1	5.62µM*	7.4%	14.5%	2.1	-27.1	-3.4%
Cc1nn2c3c(cnc2c1-c1ccccc1)C(=O)CCC3	12.6µM*	1.3%	8.3%	-3.1	1.2	1.1%
CN(CCCC1CCCC1)C(=O)CCc1nnc(-c2ccccc2)o1	u	0.0%	6.0%	-0.6	1.8	-1.8%
